Results published in the supplement of paper PMC11732987, “Enantioselective OTUD7B fragment discovery through chemoproteomics screening and high-throughput optimisation” (Communications Chemistry, 2025).

Legend:
Test in all cases: log2 ratio of Biotin-Ahx-Ub-VS probe labelling (fragment/DMSO); higher = less target engagement (more negative = stronger competition), active = hit call of the paper (q ≤ 0.05, log2 ratio ≤ -1)
Details in all cases: compound concentration: 200 uM; treatment time: 3 h
USP34 = USP34 (UniProt Q70CQ2)
Chain of USP34 (Q70CQ2 whole entry, the tested form may be a part): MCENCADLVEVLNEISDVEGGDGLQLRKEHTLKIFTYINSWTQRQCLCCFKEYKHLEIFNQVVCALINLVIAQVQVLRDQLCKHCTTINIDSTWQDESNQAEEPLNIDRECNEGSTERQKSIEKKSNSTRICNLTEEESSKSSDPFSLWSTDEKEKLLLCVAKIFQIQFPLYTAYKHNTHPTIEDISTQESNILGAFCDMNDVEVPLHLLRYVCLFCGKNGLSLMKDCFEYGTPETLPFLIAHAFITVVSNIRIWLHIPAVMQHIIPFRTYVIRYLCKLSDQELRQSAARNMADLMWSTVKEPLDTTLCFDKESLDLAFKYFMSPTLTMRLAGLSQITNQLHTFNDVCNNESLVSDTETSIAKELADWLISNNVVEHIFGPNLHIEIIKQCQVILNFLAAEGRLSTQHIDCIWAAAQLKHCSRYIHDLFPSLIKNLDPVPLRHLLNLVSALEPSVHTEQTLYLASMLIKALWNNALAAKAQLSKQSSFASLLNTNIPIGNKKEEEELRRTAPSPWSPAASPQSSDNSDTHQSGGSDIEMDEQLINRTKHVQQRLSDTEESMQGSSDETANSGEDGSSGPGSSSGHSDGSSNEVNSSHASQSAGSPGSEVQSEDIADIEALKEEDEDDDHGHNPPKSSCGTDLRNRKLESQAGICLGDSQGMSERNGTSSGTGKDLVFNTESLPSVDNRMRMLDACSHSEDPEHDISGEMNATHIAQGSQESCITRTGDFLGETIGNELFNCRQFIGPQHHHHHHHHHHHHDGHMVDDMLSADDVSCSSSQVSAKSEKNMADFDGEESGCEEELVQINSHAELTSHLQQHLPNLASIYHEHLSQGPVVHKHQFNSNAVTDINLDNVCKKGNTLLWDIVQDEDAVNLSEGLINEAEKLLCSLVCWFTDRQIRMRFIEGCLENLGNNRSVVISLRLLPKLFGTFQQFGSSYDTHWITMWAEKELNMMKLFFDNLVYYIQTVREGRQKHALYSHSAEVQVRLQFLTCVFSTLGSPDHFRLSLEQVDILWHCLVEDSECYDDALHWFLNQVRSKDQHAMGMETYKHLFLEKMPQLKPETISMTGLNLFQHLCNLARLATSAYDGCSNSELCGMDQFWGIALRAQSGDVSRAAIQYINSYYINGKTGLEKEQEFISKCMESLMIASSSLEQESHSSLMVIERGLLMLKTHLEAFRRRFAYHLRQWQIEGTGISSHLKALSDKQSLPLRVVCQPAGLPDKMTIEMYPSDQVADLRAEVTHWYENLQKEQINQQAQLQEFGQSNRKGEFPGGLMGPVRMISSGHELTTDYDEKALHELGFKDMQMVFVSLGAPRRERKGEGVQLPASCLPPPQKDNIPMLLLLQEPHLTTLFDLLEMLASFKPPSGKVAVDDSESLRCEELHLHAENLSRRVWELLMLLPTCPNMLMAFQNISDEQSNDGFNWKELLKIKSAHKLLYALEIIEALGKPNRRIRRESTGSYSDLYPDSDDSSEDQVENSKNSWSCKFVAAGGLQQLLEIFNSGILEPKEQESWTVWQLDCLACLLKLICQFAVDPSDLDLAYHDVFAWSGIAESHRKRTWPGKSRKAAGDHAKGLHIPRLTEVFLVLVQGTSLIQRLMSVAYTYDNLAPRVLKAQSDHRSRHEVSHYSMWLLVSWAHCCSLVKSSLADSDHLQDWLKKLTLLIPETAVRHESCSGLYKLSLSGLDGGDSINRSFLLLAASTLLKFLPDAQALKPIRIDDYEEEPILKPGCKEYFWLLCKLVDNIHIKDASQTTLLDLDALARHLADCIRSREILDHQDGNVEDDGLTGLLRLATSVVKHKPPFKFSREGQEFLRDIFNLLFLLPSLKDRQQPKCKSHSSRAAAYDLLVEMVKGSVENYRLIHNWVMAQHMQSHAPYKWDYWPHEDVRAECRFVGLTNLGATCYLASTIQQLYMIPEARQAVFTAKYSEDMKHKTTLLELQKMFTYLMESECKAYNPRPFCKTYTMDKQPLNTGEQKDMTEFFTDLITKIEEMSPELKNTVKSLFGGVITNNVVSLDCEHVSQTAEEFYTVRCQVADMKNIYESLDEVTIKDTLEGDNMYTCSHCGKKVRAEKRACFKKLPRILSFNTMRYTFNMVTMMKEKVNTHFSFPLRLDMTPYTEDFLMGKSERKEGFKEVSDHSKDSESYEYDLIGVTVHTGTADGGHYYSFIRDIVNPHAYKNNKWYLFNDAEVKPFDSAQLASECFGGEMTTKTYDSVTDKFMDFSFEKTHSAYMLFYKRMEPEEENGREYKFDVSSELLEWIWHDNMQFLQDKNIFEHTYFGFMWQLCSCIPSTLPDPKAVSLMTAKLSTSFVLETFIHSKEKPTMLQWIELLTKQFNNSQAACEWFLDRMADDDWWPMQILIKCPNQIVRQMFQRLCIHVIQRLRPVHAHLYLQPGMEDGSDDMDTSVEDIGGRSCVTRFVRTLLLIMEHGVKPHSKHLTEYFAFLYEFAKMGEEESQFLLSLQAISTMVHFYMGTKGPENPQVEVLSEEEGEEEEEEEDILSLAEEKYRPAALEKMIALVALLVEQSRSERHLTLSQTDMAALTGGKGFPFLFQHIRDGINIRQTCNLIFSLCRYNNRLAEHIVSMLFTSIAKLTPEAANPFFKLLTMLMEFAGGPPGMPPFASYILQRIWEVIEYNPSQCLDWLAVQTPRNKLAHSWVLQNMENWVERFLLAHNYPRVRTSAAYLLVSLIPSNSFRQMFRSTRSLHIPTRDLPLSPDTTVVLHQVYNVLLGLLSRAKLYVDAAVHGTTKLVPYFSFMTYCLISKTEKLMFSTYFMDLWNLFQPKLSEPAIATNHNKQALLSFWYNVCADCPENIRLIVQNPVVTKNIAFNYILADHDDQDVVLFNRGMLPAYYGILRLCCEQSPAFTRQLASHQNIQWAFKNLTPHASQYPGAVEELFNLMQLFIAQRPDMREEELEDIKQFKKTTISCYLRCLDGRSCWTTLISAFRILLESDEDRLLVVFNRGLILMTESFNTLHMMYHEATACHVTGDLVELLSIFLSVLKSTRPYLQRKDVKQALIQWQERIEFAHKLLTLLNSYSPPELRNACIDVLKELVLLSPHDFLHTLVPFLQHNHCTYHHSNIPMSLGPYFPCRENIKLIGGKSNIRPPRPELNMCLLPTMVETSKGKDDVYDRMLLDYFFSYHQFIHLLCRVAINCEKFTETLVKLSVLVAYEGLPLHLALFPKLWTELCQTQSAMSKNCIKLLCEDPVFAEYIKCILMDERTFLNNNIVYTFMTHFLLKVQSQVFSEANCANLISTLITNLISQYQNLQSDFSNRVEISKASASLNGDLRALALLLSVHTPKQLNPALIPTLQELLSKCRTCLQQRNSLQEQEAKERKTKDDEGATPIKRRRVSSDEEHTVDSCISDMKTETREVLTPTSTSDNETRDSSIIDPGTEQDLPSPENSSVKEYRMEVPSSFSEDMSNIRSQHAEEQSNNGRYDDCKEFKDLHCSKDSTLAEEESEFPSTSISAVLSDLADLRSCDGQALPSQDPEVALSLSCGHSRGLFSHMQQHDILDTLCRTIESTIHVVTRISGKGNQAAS
Summary of the method: (§1)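 Labelling with Biotin-Ahx-Ub-VS (0.5 µM final, 1 h) followed a 3 h triplicate treatment of HEK293T lysate (495 µg per sample, Tris/CHAPS/IGEPAL buffer with protease inhibitors) with fragment at 200 µM or vehicle. Labelled DUBs were NeutrAvidin-enriched, digested with LysC and trypsin, and run by diaPASEF LC-MS/MS. The values, average log2 fragment/vehicle ratios by unpaired t-test, come from global-median-normalised Spectronaut label-free quantities. Proteins with ≥2 unique peptides were used.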

USP36 = molecular target: T1, USP36 (UniProt Q9P275)
T1 sequence (whole entry): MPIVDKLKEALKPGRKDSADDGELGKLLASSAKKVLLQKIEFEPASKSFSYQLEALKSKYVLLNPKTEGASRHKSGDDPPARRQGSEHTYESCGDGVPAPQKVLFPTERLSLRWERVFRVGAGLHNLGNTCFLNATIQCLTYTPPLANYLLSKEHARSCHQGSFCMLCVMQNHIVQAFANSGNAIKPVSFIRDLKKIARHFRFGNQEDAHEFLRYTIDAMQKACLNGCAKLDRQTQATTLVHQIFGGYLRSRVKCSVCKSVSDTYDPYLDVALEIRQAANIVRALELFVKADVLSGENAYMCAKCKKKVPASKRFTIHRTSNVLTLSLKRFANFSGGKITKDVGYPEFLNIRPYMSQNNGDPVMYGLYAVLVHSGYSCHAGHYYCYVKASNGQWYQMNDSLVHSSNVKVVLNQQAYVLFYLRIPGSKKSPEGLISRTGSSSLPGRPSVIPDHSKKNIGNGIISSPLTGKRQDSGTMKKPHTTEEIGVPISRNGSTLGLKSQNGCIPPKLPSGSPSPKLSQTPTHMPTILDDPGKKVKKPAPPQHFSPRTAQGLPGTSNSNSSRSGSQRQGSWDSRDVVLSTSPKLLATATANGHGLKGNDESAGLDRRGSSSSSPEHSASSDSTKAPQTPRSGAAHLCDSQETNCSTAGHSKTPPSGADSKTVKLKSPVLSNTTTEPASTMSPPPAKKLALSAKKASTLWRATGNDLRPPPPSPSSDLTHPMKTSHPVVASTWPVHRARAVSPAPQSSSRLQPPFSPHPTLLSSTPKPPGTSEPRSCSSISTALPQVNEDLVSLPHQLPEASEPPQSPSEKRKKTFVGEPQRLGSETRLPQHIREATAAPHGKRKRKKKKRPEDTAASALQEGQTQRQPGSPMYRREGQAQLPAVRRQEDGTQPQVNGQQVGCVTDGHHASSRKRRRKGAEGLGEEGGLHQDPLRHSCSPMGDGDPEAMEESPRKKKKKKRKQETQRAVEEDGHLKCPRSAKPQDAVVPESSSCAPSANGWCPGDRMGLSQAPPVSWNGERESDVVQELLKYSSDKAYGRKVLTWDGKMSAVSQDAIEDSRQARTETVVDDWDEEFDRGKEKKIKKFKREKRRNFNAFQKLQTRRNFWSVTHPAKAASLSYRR
Summary of the method: as §1

USP38 = molecular target: T2, USP38 (UniProt Q8NB14)
T2 sequence (whole entry): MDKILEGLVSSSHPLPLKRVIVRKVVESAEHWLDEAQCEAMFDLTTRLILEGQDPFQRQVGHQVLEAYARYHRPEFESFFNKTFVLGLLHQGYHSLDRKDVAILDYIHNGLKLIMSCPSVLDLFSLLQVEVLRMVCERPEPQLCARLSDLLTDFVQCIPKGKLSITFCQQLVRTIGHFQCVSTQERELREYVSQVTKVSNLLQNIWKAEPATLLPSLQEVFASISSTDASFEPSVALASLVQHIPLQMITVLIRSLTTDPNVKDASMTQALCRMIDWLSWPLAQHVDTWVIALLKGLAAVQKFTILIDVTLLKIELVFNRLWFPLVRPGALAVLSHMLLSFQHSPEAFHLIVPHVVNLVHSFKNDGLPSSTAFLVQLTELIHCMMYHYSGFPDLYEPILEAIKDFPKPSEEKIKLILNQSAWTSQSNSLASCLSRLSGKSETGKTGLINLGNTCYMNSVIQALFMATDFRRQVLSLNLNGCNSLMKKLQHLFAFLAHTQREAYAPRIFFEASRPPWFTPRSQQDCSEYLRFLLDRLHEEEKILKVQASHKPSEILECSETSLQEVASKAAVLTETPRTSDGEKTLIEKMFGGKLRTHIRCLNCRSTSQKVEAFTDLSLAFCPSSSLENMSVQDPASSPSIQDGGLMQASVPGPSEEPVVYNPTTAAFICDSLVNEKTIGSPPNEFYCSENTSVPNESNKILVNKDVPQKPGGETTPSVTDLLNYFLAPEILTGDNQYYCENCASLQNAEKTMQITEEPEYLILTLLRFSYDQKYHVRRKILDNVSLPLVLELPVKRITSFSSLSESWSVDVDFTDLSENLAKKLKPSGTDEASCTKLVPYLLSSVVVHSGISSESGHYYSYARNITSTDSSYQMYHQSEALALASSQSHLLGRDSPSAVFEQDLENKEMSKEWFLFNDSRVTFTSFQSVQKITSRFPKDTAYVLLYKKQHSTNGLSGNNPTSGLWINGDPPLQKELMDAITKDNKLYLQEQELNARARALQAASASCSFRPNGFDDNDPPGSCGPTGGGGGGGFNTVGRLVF
Summary of the method: as §1

USP39 = molecular target: T3, USP39 (UniProt Q53GS9)
T3 sequence (whole entry): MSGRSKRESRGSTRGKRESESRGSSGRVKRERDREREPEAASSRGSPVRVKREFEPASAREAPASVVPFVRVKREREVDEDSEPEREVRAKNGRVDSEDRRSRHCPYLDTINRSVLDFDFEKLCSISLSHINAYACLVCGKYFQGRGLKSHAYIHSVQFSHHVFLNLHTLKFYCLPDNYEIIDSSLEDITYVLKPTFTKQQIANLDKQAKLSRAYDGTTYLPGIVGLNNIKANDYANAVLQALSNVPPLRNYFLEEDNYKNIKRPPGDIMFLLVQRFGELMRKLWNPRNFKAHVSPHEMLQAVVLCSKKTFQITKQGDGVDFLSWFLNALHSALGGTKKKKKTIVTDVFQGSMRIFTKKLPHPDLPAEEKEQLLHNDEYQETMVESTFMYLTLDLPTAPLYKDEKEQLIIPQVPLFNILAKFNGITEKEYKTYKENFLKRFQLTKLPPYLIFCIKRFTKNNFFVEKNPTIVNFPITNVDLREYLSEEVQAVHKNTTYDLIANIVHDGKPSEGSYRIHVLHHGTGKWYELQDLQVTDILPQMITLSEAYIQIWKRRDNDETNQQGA
Summary of the method: as §1

USP4 = molecular target: T4, USP4 (UniProt Q13107)
T4 sequence (whole entry): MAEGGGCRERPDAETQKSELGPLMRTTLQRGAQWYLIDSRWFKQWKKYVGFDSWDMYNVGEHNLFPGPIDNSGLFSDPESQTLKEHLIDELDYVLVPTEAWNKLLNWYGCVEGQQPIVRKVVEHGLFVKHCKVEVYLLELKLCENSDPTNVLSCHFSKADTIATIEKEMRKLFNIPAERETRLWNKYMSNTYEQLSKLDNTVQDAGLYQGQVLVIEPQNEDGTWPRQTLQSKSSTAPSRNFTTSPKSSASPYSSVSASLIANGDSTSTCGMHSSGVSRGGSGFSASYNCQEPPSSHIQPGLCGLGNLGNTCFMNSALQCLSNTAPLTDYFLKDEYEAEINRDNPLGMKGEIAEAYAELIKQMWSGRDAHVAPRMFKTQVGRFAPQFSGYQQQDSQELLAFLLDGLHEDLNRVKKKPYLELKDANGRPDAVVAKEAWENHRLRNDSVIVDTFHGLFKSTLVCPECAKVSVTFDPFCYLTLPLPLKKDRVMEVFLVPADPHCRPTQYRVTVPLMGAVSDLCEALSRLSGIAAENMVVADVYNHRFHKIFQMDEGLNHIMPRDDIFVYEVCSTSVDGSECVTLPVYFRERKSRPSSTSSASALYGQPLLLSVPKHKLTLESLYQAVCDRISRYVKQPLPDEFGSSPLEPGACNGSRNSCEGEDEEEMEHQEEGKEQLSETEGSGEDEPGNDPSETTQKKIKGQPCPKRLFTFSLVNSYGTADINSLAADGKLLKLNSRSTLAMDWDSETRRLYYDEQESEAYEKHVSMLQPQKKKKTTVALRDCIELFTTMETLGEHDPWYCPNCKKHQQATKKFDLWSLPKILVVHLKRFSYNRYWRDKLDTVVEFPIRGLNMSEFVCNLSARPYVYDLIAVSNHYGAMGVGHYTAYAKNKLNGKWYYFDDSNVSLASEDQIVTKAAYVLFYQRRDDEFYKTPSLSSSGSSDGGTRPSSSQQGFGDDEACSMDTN
Summary of the method: as §1

Measured: log2 ratio of Biotin-Ahx-Ub-VS probe labelling

Cl.O=C(CCl)NCc1cc2c(nc1O)CCCC2
inactive: USP34 -0.103 | USP36 -0.408 | USP38 -0.0702 | USP39 -0.212 | USP4 -0.0856
